# ± gives the standard deviation of the averaged measurements.
# Test system: FaDu
# Test: mitochondrial oxygen consumption rate normalised to cell number, Z score vs plate DMSO wells; higher = higher oxygen consumption (negative = OCR reduction)
# Conditions: treatment time 24 h, assay medium: 5 mM glucose, 5 mM pyruvate, 4 mM glutamine
# Procedure: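 Secondary screen: FaDu cells were incubated 24 h with the top 130 primary hits at 0.08, 0.4, 2 or 10 uM. Mitochondrial-specific OCR (basal minus antimycin A) was measured on a Seahorse XF96 in medium with 5 mM glucose, 5 mM pyruvate and 4 mM glutamine and normalised to Hoechst cell number. OCR score = (OCR - mean of plate DMSO wells) / SD of plate DMSO wells. Three repeats.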
# 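Also: compound exposure in DMEM (4 mM L-glutamine, 5 mM glucose), antimycin A injected at 2 µM after the basal reading and its residual OCR subtracted from basal.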
Compound,mitochondrial oxygen consumption rate normalised (0.08 µM),mitochondrial oxygen consumption rate normalised (0.4 µM),mitochondrial oxygen consumption rate normalised (2 µM),mitochondrial oxygen consumption rate normalised (10 µM)
Clc1ccc(COC(Cn2ccnc2)c2ccc(Cl)cc2Cl)cc1 (stereo not drawn),0.524 ± 0.89,0.994 ± 1.6,0.111 ± 1.5,-4.62 ± 1.4
CCN(CC)CCCC(C)Nc1c2ccc(Cl)cc2nc2ccc(OC)cc12 (stereo not drawn),-0.58 ± 1.2,0.524 ± 1.1,-2.47 ± 1.1,
Cc1c2oc3c(C)ccc(C(=O)N[C@@H]4C(=O)N[C@H](C(C)C)C(=O)N5CCC[C@H]5C(=O)N(C)CC(=O)N(C)[C@@H](C(C)C)C(=O)O[C@@H]4C)c3nc-2c(C(=O)N[C@@H]2C(=O)N[C@H](C(C)C)C(=O)N3CCC[C@H]3C(=O)N(C)CC(=O)N(C)[C@@H](C(C)C)C(=O)O[C@@H]2C)c(N)c1=O,-3.2 ± 1.3,-7.48 ± 0.36,-9.57 ± 0.5,
Cc1cc(N)c2ccccc2[n+]1CCCCCCCCCC[n+]1c(C)cc(N)c2ccccc21,0.324 ± 0.65,0.622 ± 0.8,-4.67 ± 2.1,-7.52 ± 1.4
CC(C)OC(=O)C(C)(C)Oc1ccc(C(=O)c2ccc(Cl)cc2)cc1,-0.014 ± 0.66,1.08 ± 0.7,0.455 ± 1.1,-2.82 ± 2.6
Cc1cc(=O)[nH]c(=S)[nH]1,-1.18 ± 0.93,-0.337 ± 0.83,-1.08 ± 0.99,0.503 ± 0.66
CC[C@@]1(O)C(=O)OCc2c1cc1n(c2=O)Cc2cc3c(CN(C)C)c(O)ccc3nc2-1 [Topotecan],-0.916 ± 1.4,0.308 ± 0.26,,0.664 ± 1.4
Cc1cc(/C=C/c2ccc3cc(N(C)C)ccc3[n+]2C)c(C)n1-c1ccccc1,-1.73 ± 1,-11.7 ± 0.64,-13.47 ± 0.04,< -13.8
c1ccc2c(c1)CCCC2C1=NCCN1 (stereo not drawn),-1.42 ± 2.7,-0.536 ± 1.1,-0.793 ± 1,-0.259 ± 1
NS(=O)(=O)c1cc2c(cc1Cl)N=CNS2(=O)=O,-0.245 ± 2.1,0.722 ± 0.73,0.0559 ± 1.2,0.507 ± 1.1
CC[C@@]1(O)C(=O)OCc2c1cc1n(c2=O)Cc2cc3c(CN(C)C)c(O)ccc3nc2-1,,,-1.46 ± 1.6,

# From the supplement of paper PMC4962491
